Hit rate of the full screen: of about 65,000 compounds, about 450 (0.69%) were called active.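 How the source made its calls: active means HER2 level under 5% of the carrier-only control; inconclusive means no clear call, values can overlap the other calls; inactive means the rest.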 The entries come from a sample that favours actives as a whole.
target: Receptor tyrosine-protein kinase erbB-2 (Homo sapiens) (UniProt P04626); assay: inhibitors of Her2 protein expression, primary screen, SKBR-3 cells, AlphaScreen, 66K library (AID 645); conditions: SKBR-3 HER2 protein level, 18-24 h, at 10 µM, active compounds read low;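 further: 100% = DMSO carrier and 0% = 500 nM PU-H71 HSP90 inhibitor; lower value means stronger loss of Her2 protein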
Sequence (P04626 whole entry, looked up): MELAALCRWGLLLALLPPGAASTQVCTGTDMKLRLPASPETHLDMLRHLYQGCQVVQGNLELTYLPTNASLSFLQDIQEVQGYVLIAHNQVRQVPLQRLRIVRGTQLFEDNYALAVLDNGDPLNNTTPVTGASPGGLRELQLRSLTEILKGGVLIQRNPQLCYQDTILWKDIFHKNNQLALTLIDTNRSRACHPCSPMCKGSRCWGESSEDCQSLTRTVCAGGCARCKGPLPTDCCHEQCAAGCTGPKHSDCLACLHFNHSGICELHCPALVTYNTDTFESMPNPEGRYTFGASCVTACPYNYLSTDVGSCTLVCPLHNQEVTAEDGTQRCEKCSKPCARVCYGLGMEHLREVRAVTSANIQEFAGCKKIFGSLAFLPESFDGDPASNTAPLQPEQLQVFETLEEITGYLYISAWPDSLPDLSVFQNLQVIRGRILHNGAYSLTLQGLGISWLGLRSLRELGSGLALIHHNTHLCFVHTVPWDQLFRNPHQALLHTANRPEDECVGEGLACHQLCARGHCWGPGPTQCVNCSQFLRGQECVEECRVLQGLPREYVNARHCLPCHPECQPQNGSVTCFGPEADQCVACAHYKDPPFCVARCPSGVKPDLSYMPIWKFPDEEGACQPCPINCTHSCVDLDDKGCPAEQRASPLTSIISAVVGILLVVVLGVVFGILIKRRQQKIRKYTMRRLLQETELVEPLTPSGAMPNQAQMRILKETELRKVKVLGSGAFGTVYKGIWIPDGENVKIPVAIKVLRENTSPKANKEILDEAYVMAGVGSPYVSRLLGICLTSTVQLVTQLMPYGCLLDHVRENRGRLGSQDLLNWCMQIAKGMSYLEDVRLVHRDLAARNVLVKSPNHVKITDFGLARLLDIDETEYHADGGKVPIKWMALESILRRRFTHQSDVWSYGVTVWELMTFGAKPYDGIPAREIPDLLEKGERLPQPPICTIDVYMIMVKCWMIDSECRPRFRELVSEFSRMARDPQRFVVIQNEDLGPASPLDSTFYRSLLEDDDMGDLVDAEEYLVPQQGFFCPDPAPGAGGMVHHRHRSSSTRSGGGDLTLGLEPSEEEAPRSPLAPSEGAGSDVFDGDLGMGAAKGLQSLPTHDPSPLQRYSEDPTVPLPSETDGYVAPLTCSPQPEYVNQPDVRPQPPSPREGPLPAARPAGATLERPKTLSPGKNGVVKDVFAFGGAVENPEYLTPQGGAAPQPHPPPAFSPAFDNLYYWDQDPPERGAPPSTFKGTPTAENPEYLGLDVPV

HER2 level % of control, active:
Cc1c(NC(=O)c2coc(=O)c(Br)c2)c(=O)n(-c2ccccc2)n1C -15.4%
CC(C)Cn1c(N)c(C(=O)NCc2cccs2)c2nc3ccccc3nc21 -24.2%
COc1ccccc1-n1nnnc1S(=O)(=O)Cc1ccc(Cl)cc1 -1.27%
CCN(CC(=O)NCc1cccs1)c1nnnn1-c1ccccc1 -25.9%
c1ccc2cc(OCCN3CCCC3)ccc2c1 -25.1%
CC(C)CCNc1nc(N2CCCC2)c2c(c1C#N)CCN(C)C2 -0.705%
CSC1=N/C(=C\C=C\c2cccs2)C(=O)S1 0.09%
CCn1c(SCC(=O)NCC2CCCO2)nc2cc(S(=O)(=O)N3CCCCC3)ccc21 (stereo not drawn) -27.6%

HER2 level % of control, inactive:
Cc1ccc(S(=O)(=O)N2CCC(C(=O)N[C@@H](C)C(=O)NCc3ccccc3)CC2)cc1 102%
COc1cccc(C(=O)Nc2c3c(nn2-c2cccc(C)c2C)CS(=O)(=O)C3)c1OC 119%
CCC(C)n1[nH]c(=O)c2c(C)cc(C)nc21 (stereo not drawn) 116%
CCOC(=O)Cc1csc(NC(=O)C(C)(C)C)n1 135%
O=C(Cn1c(-c2ccccn2)nc2ccccc21)NCCN1CCOCC1 79.8%
Cc1ccccc1-n1c(SCC(=O)NCc2cccs2)nnc1-c1ccncc1 108%
CCOC(=O)C1CCCN(C(=O)CN(c2ccc(OC)cc2)S(=O)(=O)c2c(C)noc2C)C1 (stereo not drawn) 95.7%
c1ccc(-n2ncc(-c3nn[nH]n3)n2)cc1 88.5%
O=C(NCc1ccco1)C1CCCN(S(=O)(=O)c2cnc[nH]2)C1 (stereo not drawn) 105%
O=C(c1ccco1)N1CCN(C(=O)C2CC(c3ccc(F)cc3)=NO2)CC1 (stereo not drawn) 57.7%
CCC1(C)N(O)C(C)(C)C(c2ccc(OC)cc2)=[N+]1[O-] (stereo not drawn) 90.2%
CCN(CC)CCNC(=O)Cn1cnc2sc(C)c(S(=O)(=O)N3CCOCC3)c2c1=O 103%
CCCCn1c(SCC(=O)NCC2CCCO2)nc2ccc(N3CCOCC3)cc2c1=O (stereo not drawn) 92.5%
O=C(O)CN(Cc1ccco1)S(=O)(=O)c1ccccc1 110%
CCOC(=O)N1CCN(C(=O)CN(c2ccc(C)c(C)c2)S(=O)(=O)c2ccccc2)CC1 224%
Cn1c(=O)n(C)c(=O)n(CC(=O)N2CCCCC2)c1=O 149%
CCOc1ccc(OCc2ccc(C(=O)Nc3cccc(C)n3)o2)cc1 68.1%
Cc1cc(OCCN2CCCC2)ccc1C(C)C 63%
Nc1nonc1-c1noc(-c2ccc(Br)o2)n1 79.9%
Cc1c(CN2CCC(C)CC2)c(=O)n(-c2ccccc2)n1C 107%
COC(=O)C1C(=O)c2c([nH]c(C(=O)OCCSC)c2C)CC1C (stereo not drawn) 99.8%
COc1ccc(C(CNC(=O)c2cccnc2SC)N2CCOCC2)cc1 (stereo not drawn) 106%
COc1ccc2oc(C)c(NC(C)=O)c2c1 71.5%
Cc1ccc(CCNC(=O)C2CCN(S(=O)(=O)N3CCCC3)CC2)cc1 107%
COc1ccc(N2CCN(CCNC(=O)c3nnc(Cc4c(F)cccc4Cl)o3)CC2)cc1 103%
CCOc1ccccc1N=C1NC(=O)CS1 88.8%
Cc1nnc(SCC(=O)NCc2cccs2)[nH]c1=O 87.7%
COc1ccccc1C(=O)N1CCNC(=O)C1CC(=O)Nc1ccc(Cl)cc1 (stereo not drawn) 67.3%
COc1ccccc1N1CCN(Cc2nnnn2CCc2ccccc2)CC1 102%
COc1ccc(C(c2nnnn2C2CCCCC2)N2CCN(c3ccccc3F)CC2)cc1 (stereo not drawn) 80.7%
O=S(=O)(Nc1ccccc1N1CCOCC1)c1ccc(Cl)s1 95.5%
CS(=O)(=O)N(CC(=O)N1CCN(Cc2ccc3c(c2)OCO3)CC1)c1ccc2c(c1)OCO2 100%
CCCc1[nH]nc2c1C(c1ccc(Br)s1)C(C#N)=C(N)O2 (stereo not drawn) 124%
CCc1nc2ccccc2n(CCOCCOCCn2c(=O)c(CC)nc3ccccc32)c1=O 91.8%
Cc1cc(C)nc(SCc2ccccc2C#N)n1 112%
CCCn1c(SCC(=O)c2ccc3c(c2)OCCO3)nnc1C(C)C 116%
O=C(CN1C(=O)CCC1=O)Nc1ccc(S(=O)(=O)N2CCOCC2)cc1 103%
CCCc1nc(SCC(=O)Nc2ccccc2OC)c2c(=O)n(C)c(=O)n(C)c2n1 31%
Cc1ccccc1CN1CCN(C(=O)c2cccc(F)c2)CC1 79%
CCS(=O)(=O)NCCc1ccc(OC)c(OC)c1 90.2%
CC(C)C[C@H](NC(=O)[C@@H]1O[C@H]1C(=O)O)C(=O)NCCCCN=C(N)N 100%
COC(=O)[C@H](Cc1ccccc1)NC(=O)N1CC(C)OC(C)C1 (stereo partly drawn) 108%
CCOC(=O)CSc1nncc2ccc(OC)c(OC)c12 115%
OC(COc1cccc2ccccc12)CN1CCN(c2ccccn2)CC1 (stereo not drawn) 105%
CC(=O)Nc1ccc(S(=O)(=O)N2CCCC2C(=O)O)cc1 (stereo not drawn) 162%
COc1ccc(-c2nnc(SC(C)C#N)o2)cc1 (stereo not drawn) 127%
O=C(c1ccc2c(c1)N(Cc1ccc(F)cc1)C(=O)CS2)N1CCOCC1 98.6%
O=C(NCCN=C1NS(=O)(=O)c2ccccc21)c1ccc(S(=O)(=O)N2CCOCC2)cc1 108%
COCCOC(=O)C1=C(C)NC(=O)NC1c1ccc(Cl)cc1 (stereo not drawn) 95.6%
O=C(C(NS(=O)(=O)c1cccc2nsnc12)c1ccccc1)N1CCN(c2ccccn2)CC1 (stereo not drawn) 70.8%
O=C1c2ccccc2C(=O)N1CCc1nn[nH]n1 90.3%
O=C1c2oc3ccccc3c(=O)c2C(c2cccc(O)c2)N1c1ccccn1 (stereo not drawn) 95%
N#CC1=C(SCc2ccccc2)NC(=O)C(C#N)C12CCCC2 (stereo not drawn) 88.2%
CCC(c1nnnn1Cc1ccccc1)N(Cc1cc2cc(OC)ccc2[nH]c1=O)CC1CCCO1 (stereo not drawn) 117%
CC1CCCC(C)N1C(=O)CN1CCN(c2nc(-c3ccc(F)cc3)cs2)CC1 (stereo not drawn) 90.1%
CC(C)(C)NC(=O)Cn1nnc(-c2ccccc2Cl)n1 75.9%
O=C(N1CCOCC1)N1CCOCC1 112%
CC(C)c1ccc(OCC(O)Cn2cnc3ccccc32)cc1 (stereo not drawn) 83.1%
O=c1ccn(Cc2ccccc2Cl)cc1 93.6%
CNC(=O)c1cc2c(ccc3ccccc32)oc1=N 74.1%
Cc1nnc(NC2=NCCCCC2)o1 106%
Cc1ccc(NC(=O)C2CC(c3ccc(F)cc3)=NO2)cc1 (stereo not drawn) 127%
CC1CCC(NS(=O)(=O)c2ccc3c(c2)n(C)c(=O)c(=O)n3C)CC1 (stereo not drawn) 76.3%
CCCCNC(=O)c1c[nH]c2ccc(S(=O)(=O)Nc3ccc(OCC)cc3)cc2c1=O 54.9%
CCN1CCc2c(C#N)c(NCc3ccccc3)nc(NCCO)c2C1 94.1%
COc1ccc(-c2n[nH]c(C)c2-c2ccc(OC)c(OC)c2)c(O)c1 82.6%
CS(=O)(=O)c1ccc2nc(NC(=O)C3CCCCC3)sc2c1 45.1%
CN(C)c1nc2n(c(=O)n1)CCO2 93.2%
CCOc1ccc(NCCC(=O)c2ccc3c(c2)OCO3)cc1 95.7%
Cc1sc2c(c1C)c(=O)n(-c1ccccc1)c1nncn21 86.7%
Cc1nc2ccc(S(=O)(=O)NC(C(=O)N3CCCCCC3)C(C)C)cc2s1 (stereo not drawn) 82.8%
COc1ccc(CC(=O)Nc2ccc(-c3nnc(-c4ccccc4)o3)cc2)cc1 87.4%
O=C(NCc1cccs1)c1ccc2c(c1)ncn2C1CCCC1 121%
CC(C)C1C2=C(CC(C)(C)CC2=O)ON1c1ccccc1 (stereo not drawn) 89.9%
Cc1ccc2c(CSc3nncs3)cc(=O)oc2c1 149%
CC1=C(C)CC2C(=O)N(c3cccc4ccccc34)C(=O)C2C1 (stereo not drawn) 102%
COc1ccc(CC(=O)Nc2nc3n(n2)C(c2ccccc2)CC(=O)N3)cc1OC (stereo not drawn) 104%
CCCCCCC(=O)N(O)C1CC(=O)N(c2ccccc2)C1=O (stereo not drawn) 81.1%
Cc1cc(C)c(C(=O)CN2C(=O)CCC2=O)cc1C 93.5%
C=CCn1c(N)c(C(=O)OCC(C)C)c2nc3ccccc3nc21 86%
CC(C)Oc1ccc(C2NC(=O)NC2=O)cc1 (stereo not drawn) 81.7%
Clc1cccc(Cl)c1Cn1nnc(-c2cccs2)n1 89.2%
Cn1c(-c2ccc(F)cc2)cnc1SCC(=O)NCc1ccco1 85.8%
CCOC(=O)c1sc2nc(CSCC(=O)OCc3ccc(C(=O)OC)o3)[nH]c(=O)c2c1C 60.2%
O=C1CCc2cc(S(=O)(=O)N3CCC(C(=O)NCc4ccccc4Cl)CC3)ccc2N1 90.7%
O=C(NCCCN1CCN(C2CCCCC2)CC1)Nc1ccccc1C(F)(F)F 82.5%
COC(=O)c1ccc(NC(=O)c2ccco2)cc1 85.8%
Cn1c(=O)c2[nH]c(NCC3CCCO3)nc2n(-c2ccccc2)c1=O (stereo not drawn) 83.7%
CCN(CC)CCCN1C(=O)C(=O)/C(=C(/O)c2c(C)nc3ccccn23)C1c1ccc(C)o1 (stereo not drawn) 90.1%
Cc1ccccc1N1CC(c2nc3ccccc3[nH]2)CC1=O (stereo not drawn) 99.4%

Reference: PubChem BioAssay AID645 (SRMLSC, 2007)
